Compounds with a hit are over-represented: about 8% of the library has one in this group of screens.
HT1080NT lethal = kills 2HG-producing HT-1080-NT fibrosarcoma cells. HT-1080-NT fibrosarcoma viability, CellTiter-Glo ATP luminescence, 48 h. AID 686970. Potency, µM (titrated, usually from 46.1 µM), without a hit: top-dose activity, negative = less viability, usual class: cytotoxic. hit rate 1.6% among 360,000;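 also: NT is the 2HG producing partner of a matched IDH1 knockdown line; 0% = DMSO-treated cells and -100% = media-only wells without cells; nearly all actives have a fitted effect of over 55% in size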
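Toxicity toward the 2HG-producing NT line was scored as %Activity, normalised to DMSO and no-cell wells, from CellTiter-Glo luminescence after 48 hours' treatment.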
HT1080 IDH1KD tx = toxicity to HT-1080 IDH1 knockdown cells (counter line); HT-1080 IDH1 knockdown viability, ATP luminescence, 48 h; Potency, µM (series often up to 46.1 µM), without a hit: at the highest dose activity, negative = toxicity, actives largely listed as cytotoxic; hit rate 2% among 360,000;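 also: 0% = DMSO wells and -100% = cell-free medium wells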
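Knockdown cells (IDH1KD HT-1080) received compounds 2 h after plating at 750 cells/well and were kept 48 h at 37 °C in 5% FBS RPMI. A CellTiter-Glo luminescence read gave % activity for curve fitting.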
KB-3-1 tox = KB-3-1 parental cell cytotoxicity | hit rate 1.4% among 400,000 | KB-3-1 viability, CellTiter-Glo ATP luminescence, 72 h | Potency, µM (top dose mostly 46.1 µM), hits mostly cytotoxic; also: % is scaled to controls: 0 for no effect and ±100 for the full control effect; nearly all actives have a fitted effect of over 60% in size
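Multi-concentration cytotoxicity screen in KB-3-1 cells grown in DMEM lacking phenol red with 10% FBS. After 72 h at 37 °C with compound, ATP-dependent luminescence was recorded.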
MCF10A rerep = DNA re-replication induction in MCF 10a cells | MCF 10A DNA re-replication, Hoechst nuclear intensity, 48 h | Potency, µM (highest dose often 46.1 µM), for the others: at the highest dose activity, positive = re-replication, actives largely listed as activators | hit rate 2.9% among 350,000 | AID 624296; also: % of control where 0% means no effect; nearly all actives have a fitted effect of over 50% in size
KB-V1 MDR tox = KB-V1 MDR subline cytotoxicity; Potency, µM (series often up to 46.1 µM), hits mostly cytotoxic; KB-V1 MDR cells viability, CellTiter-Glo, 72 h; hit rate 3.4% among 400,000; AID 1347076; also: % is scaled to controls: 0 for no effect and ±100 for the full control effect; nearly all actives have a fitted effect of over 60% in size
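Drug-selected KB-V1 cells, grown in DMEM lacking phenol red with 10% FBS, receive compound titrations; after three days at 37 degrees C, surviving cell ATP is quantified by CellTiter-Glo luminescence and responses normalized and curve-fitted.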
SW480 rereplic = induces DNA re-replication in SW480 colon adenocarcinoma cells. AID 624297. SW480 DNA re-replication, Hoechst DNA content imaging, 48 h. Potency, µM (doses to about 46.1 µM), inactives show at the highest dose re-replication activation, most hits filed as activators. hit rate 1.8% among 340,000; also: % of control where 0% means no effect; nearly all actives have a fitted effect of over 55% in size
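Readout is total intensity of Hoechst-stained nuclei, excited at 405 nm and collected at 500-530 nm. Compound treatment lasted 48 hr at 37 C in 5% CO2 before staining.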
Numbers without * were called inactive; i = inactive; ? = inconclusive; . = not tested or not shown; [ ] = remark or other dose. Calls follow the shape of the dose curve; as a rule, active = well fitted curve in the direction sought with a large enough effect; inconclusive = small, poorly fitted or top-dose-only effect, or another doubt; inactive = no such curve, though single readings can be large; an effect the other way counts as inactive or inconclusive. Potency is read from the fitted curve at half-maximal effect.

SMILES	HT1080NT lethal	HT1080 IDH1KD tx	KB-3-1 tox	MCF10A rerep	KB-V1 MDR tox	SW480 rereplic
Cc1ccc(S(=O)(=O)c2c(N)n(CCCO)c3nc4ccccc4nc23)cc1	-22%	-1%	i	-1%	i	6%
CCn1c(C)nc2cc(C(=O)N/N=C(\C)c3ccc(OC)cc3O)ccc21	?	15µM*	i	-14%	?	7%
O=C1/C(=C/c2ccncc2)CCC/C1=C\c1ccncc1	4.6µM*	4.1µM*	7.3µM*	3.7µM*	?	2.6µM*
COc1ccc2nc(NC(=O)c3ccccc3O)sc2c1	?	-28%	?	21µM*	i	?
N#CCSc1nc2c(c(C3CC=CCC3)c1C#N)CCC2 (stereo not given)	6%	-2%	i	21µM*	i	0%
CC(=O)NC1=NN(C(C)=O)C(C)(c2ccccc2)S1 (stereo not given)	2µM*	7.1µM*	8.2µM*	-4%	7.3µM*	-7%
O=C1Cc2ccccc2Sc2c(OCCN3CCCCC3)cccc21	-1%	-5%	i	?	?	?
O=C(Nc1ncc(Cc2ccccc2Cl)s1)C1CCCO1 (stereo not given)	?	?	i	1%	?	3%
Cc1ccc(OCCn2cc(C(=S)N3CCCC3)c3ccccc32)cc1C	?	7.3µM*	5.8µM*	?	5.2µM*	?
CCOC(=O)CN(Cc1ccccc1)C(C(=O)NC1CCCCC1)c1ccc(OC)cc1 (stereo not given)	.	.	i	.	?	.
CC(C)NC(=O)C1CCC(Cn2c(=O)c3sccc3n(CC(=O)NCc3ccccc3)c2=O)CC1 (stereo not given)	.	.	i	.	?	.
CS(=O)(=O)Nc1cccc(C2=NN(S(C)(=O)=O)C(c3ccc4c(c3)OCO4)C2)c1 (stereo not given)	?	?	15µM*	?	i	?
Cc1nn(-c2ccc(F)cc2)c(Cl)c1/C=C(\CCC(=O)O)c1nc2ccccc2s1	13%	5%	i	18µM*	i	-2%
CCn1c(CNC(=O)c2cccs2)nnc1SCC(=O)NCCc1ccccc1	3%	5%	i	11%	i	-10%
CC(C)Cn1c(N)c(C(=O)COC(=O)c2cc(-c3ccco3)nc3ccccc23)c(=O)n(C)c1=O	-1%	-6%	i	14%	i	7%[9.22 µM]
CCCCOc1ncnc2c1[nH]c1ccc(F)cc12	?	-5%	18µM*	?	6.5µM*	-12%
CCCNC(=O)c1ccc2c(c1)C1C3CCC(C3)C1C(c1ccccc1)N2 (stereo not given)	-16%	-22%	?	?	21µM*	16%
CSC(=NC(C)c1ccccc1)NS(=O)(=O)c1cccs1 (stereo not given)	-3%	-6%	?	5%	23µM*	-45%
COc1ccc(-c2nc(NC(=O)c3n[nH]c(=O)c4ccccc34)sc2C)cc1	-3%	-10%	?	?	8.2µM*	?
C(=N\N1CCN(Cc2cccc3ccccc23)CC1)/c1cccnc1	-5%	-1%	?	26µM*	?	0%
Cc1cc(C)c2nc(N(CCCN(C)C)C(=O)C3=COCCO3)sc2c1	-21%	-19%	i	0%	i	?
O=S(=O)(c1ccccc1)c1nnn2c1nc(NCc1ccccc1)c1cc(Cl)ccc12	.	.	i	.	i	.
CC1=NN(C(=O)CCc2ccc3c(c2)OCO3)C(O)(C(F)(F)F)C1 (stereo not given)	5%	9%	i	-6%	i	-5%
CC1(C(=O)NCC2CC2)Cc2c(-c3ccc4c(c3)OCO4)ccnc2O1 (stereo not given)	?	?	15µM*	.	?	.

Compound activity as filed in PubChem.
